Sampled rows, rich in hits. Any-hit rate of the full collection: about 14%.
LmPK inhibitor = inhibitors of Leishmania mexicana pyruvate kinase. purified LmPK, Kinase-Glo ATP luminescence, 1 h. Potency, µM (series often up to 57.5 µM), actives largely listed as inhibitors. actives 0.37% (n = 290,000)
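ATP generated from ADP (0.1 mM) and PEP (0.5 mM) by 0.1 nM LmPK over 1 h at room temperature (pH 7.2 imidazole buffer) was detected by coupled luciferase luminescence. Values were normalized to uninhibited and no-enzyme wells.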
Shiga toxin inh = inhibitors of Shiga toxin in Vero cells; Vero cells, Shiga toxin protein synthesis inhibition reporter; inhibition, % at 38.7 µM; actives 9.2% (n = 290,000); AID 2315; in the data active = inhibition mostly above about 28%, no sharp cut-off; inactive = mostly below about 43%
Giardia FBPA inh = Giardia lamblia aldolase inhibition; A8B2U2; purified Giardia FBPA; Potency, µM (top dose mostly 59.6 µM), hits mostly inhibitors; actives 0.71% (n = 290,000); note: nearly all actives have a fitted effect of over 55% in size
Target sequence (A8B2U2 whole entry, looked up): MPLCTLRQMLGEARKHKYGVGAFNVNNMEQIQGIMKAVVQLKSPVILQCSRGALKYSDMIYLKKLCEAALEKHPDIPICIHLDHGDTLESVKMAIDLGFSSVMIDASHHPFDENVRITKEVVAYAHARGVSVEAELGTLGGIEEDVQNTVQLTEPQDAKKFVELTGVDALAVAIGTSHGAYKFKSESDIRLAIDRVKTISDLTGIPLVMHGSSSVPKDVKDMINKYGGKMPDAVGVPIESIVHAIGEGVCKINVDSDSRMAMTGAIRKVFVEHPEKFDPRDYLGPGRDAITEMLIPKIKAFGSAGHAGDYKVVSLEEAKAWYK
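Giardia FBPA (40 nM reagent) was preincubated 10 min at RT with compound (up to 57.5 uM final), then substrate plus GAPDH/TPI/NAD/arsenate coupling system with diaphorase/resazurin was added; resorufin fluorescence (525/598 nm) was read after 20 min.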
Cycloheximide cs = counter-screen for Shiga toxin inhibitors: cycloheximide protein synthesis inhibition; cell reporter, cycloheximide protein synthesis inhibition counterscreen; max response, %; actives 12% (n = 300,000); in the data active = max response mostly above about 13%, no sharp cut-off; inactive = mostly below about 14%; note: read at 38.3 µM for the half of the compounds with a filed dose
NS1 function inh = inhibitors of influenza NS1 protein function; actives 0.4% (n = 270,000); AID 2326; Potency, µM (titrated, usually from 46.1 µM); calls by dose curve; note: actives are rising curves; nearly all actives have a fitted effect of over 50% in size
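Growth recovery, yeast-based: influenza A NS1 expressed in S. cerevisiae causes slow growth, and suppressors are detected by OD600. The parent strain without NS1 is used as positive control.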
A number is an active result; - = inactive; ? = inconclusive; . = no result shown; + = active, no number. Unless noted, calls come from the whole dose curve; as a rule, active = well fitted curve in the direction sought with a large enough effect; inconclusive = small, poorly fitted or top-dose-only effect, or another doubt; inactive = no such curve, though single readings can be large; an effect the other way counts as inactive or inconclusive.

SMILES	LmPK inhibitor	Shiga toxin inh	Giardia FBPA inh	Cycloheximide cs	NS1 function inh
O=c1c(-c2cccc(F)c2)nc2cncnc2n1Cc1ccccc1	.	.	-	.	.
COc1ccc2c(c1)C(=O)[C@@H](OC(=O)NC1CCCC1)[C@H](c1ccc(OC)c(Br)c1)O2	.	.	-	.	.
COc1ccc2nc(NC(=O)CSc3nc(C)cc(C)n3)sc2c1	-	-	-	-	-
O=C(NNC(=O)c1cc(-c2ccccc2)nn1-c1ccccc1)c1ccccc1	-	-	-	8.5	-
O=C(NCC1CCCO1)c1ccc(N2CCCCC2)nc1 (centres undefined)	-	40	-	28	-
CN(C)S(=O)(=O)c1cc(NC(=O)CNCCN2CCOCC2)ccc1Cl	-	-	?	-	-
C=CCc1ccc(OC(=O)c2ccccc2)c(OC)c1	-	-	-	24	-
Nc1cc([N+](=O)[O-])ccc1O	-	-	-	-	-
Cc1ccc(/C=N/N=C/c2ccc(C)cc2)cc1	-	74	-	37	-
Cn1cccc1C(=O)N1CCC2(CC1)CCN(c1cccc(-c3ccccc3)c1)CC2	.	.	-	.	.
CCOC(=O)c1ccc(N2Cc3ccccc3C2=NC(=O)c2ccncc2)cc1	-	58	-	28	.
O=C(O)C(Cc1ccc2c(c1)oc1ccccc12)NCP(=O)(O)O (centres undefined)	.	-	?	-	.
COc1ccc(C(=O)Nc2ccc(C)cn2)c(OC)c1	14µM	-	-	-	-
Cc1cc(C(=O)N/N=C2/CC(C)CC(C)(C)C2)c(C)o1 (centres undefined)	-	77	-	31	-
CCc1ccc(NC(=O)c2noc(C(C)C)c2[N+](=O)[O-])cc1	-	151	-	48	.
COCCNC(=O)C1(CC(C)C)C=CCN1C(=O)OC (centres undefined)	.	.	-	.	.
COC(C(=O)Nc1ccnn1C1CCN(Cc2cnn(C(C)C)c2)CC1)c1ccccc1 (centres undefined)	-	-	.	-	-
O=C(N/N=C/C=C\c1ccco1)c1cccs1	-	82	?	29	.
Cc1noc(C)c1C(=O)N1CCC2(CCN(Cc3cc(C(F)(F)F)cc(C(F)(F)F)c3)CC2)CC1	.	.	-	.	.
C(=N\Nc1nc2ccccc2[nH]1)/c1ccc2c(c1)OCCO2	-	-	-	28	-
Cn1c2ccccc2c2nnc(SCC(=O)Nc3cccc(O)c3)nc21	-	-	-	11	-
Cn1c(=O)[nH]c(=O)c2c1nc(N1CCCCC1)n2C/C=N/Nc1ccc(C(=O)O)cc1	-	-	-	62	-
O=C(c1cnccn1)N1CCC2(CC1)CCN(c1ccccc1)CC2	.	.	-	.	.
CCOc1ccc(NC(=O)CN2C(=O)CSC(C)C2=O)cc1 (centres undefined)	-	113	-	41	.
CC(C)c1onc(C(=O)NC(C)c2ccccc2)c1[N+](=O)[O-] (centres undefined)	-	-	-	-	.
SMILES	LmPK inhibitor	Shiga toxin inh	Giardia FBPA inh	Cycloheximide cs	NS1 function inh
Cc1cccc(-n2ncc3c(NC4CCCCC4)ncnc32)c1	-	75	-	46	-
COc1cccc(NC(=O)[C@H](Cc2ccccc2)NC(=O)[C@@H]2Cc3ccccc3CN2)c1	-	-	-	26	-
CCOC(=O)c1nn(-c2ccc(C)cc2)cc1C(=O)c1ccccc1	-	113	-	68	-
Cc1ccc(NC(=O)CSC(N)=O)cc1Cl	-	-	-	-	-
O=C(CNC(=O)c1ccco1)Nc1ccc(F)cc1	-	-	-	-	-
COC(=O)CNc1c(-c2ccccn2)nc2ccc(Br)cn12	15.8µM	48.5	-	36.1	-
O=C(Nc1ccc(F)cc1)N(CCCN1CCOCC1)Cc1cc2cc3c(cc2[nH]c1=O)OCCO3	-	-	-	37.2	-
CCC1CCCCN1CCCNC(=O)c1c(O)nc2ccccn2c1=O (centres undefined)	-	-	-	-	-
O=C(NC1CCCCC1)c1ccc(-c2ccccc2[N+](=O)[O-])o1	-	105.1	.	43.9	-
COc1ccc(/C=N/NC(=O)c2[nH]ncc2Br)c(OC)c1	?	68.0	-	38.5	-
O=C1C(Nc2ccc(O)cc2)=C/C(=N/S(=O)(=O)c2cccs2)c2ccccc21	?	-	?	21	.
COc1ccc(-c2ccc(-c3cc(=O)oc4cc(C)cc(C)c34)cc2)cc1	.	+	-	-	.
Cc1ccc(C)c(N=Cc2cc3c(cc2[N+](=O)[O-])OCO3)c1	-	-	3.2µM	-	.
C=CCn1cccc(C(=O)Nc2ccc(SC)cc2)c1=O	-	93.5	-	52.5	-
O=C(CCCOc1ccccc1)Nc1ccc2c(c1)OCCO2	-	-	-	47.6	-
COc1ccccc1NC(=O)c1c(C)nn(-c2ccccc2)c1Cl	-	-	-	14.2	-
CC(=O)Nc1ccc(-c2cn3cc(C)ccc3n2)cc1	-	61.2	-	41.6	-
O=C(NCc1ccc(F)cc1)c1cc2n(n1)C(C(F)(F)F)CC(C1CC1)N2 (centres undefined)	-	-	-	-	?
O=C(O)c1ccc(NC2=C/C(=N/S(=O)(=O)c3ccccc3)c3ccccc3C2=O)cc1	-	-	?	-	.
Fc1ccc(NC(=S)N2CCOCC2)c(F)c1	-	-	-	-	-
CCC(=O)N1CCN(c2cc(C)ccc2C)CC1	-	-	-	-	-
COc1cc(O)c2c(=O)c3c(OC)c(O)ccc3oc2c1	-	56.3	-	37.0	-
O=C(Nc1nccs1)c1ccc(S(=O)(=O)N2CCOCC2)cc1	-	-	-	15	-
C=C(C(C)=O)C(O)/C=C/c1ccco1 (centres undefined)	.	.	-	.	.
CC(=O)N1CCc2cc(N=NC3=C(O)CC(C)(C)CC3=O)ccc21	-	46	-	27	.
SMILES	LmPK inhibitor	Shiga toxin inh	Giardia FBPA inh	Cycloheximide cs	NS1 function inh
CC(C)c1ccc(C(=O)Nc2cccnc2)cc1	-	.	-	36	-
NC(=O)N/N=C/c1sc(=O)n(-c2ccccc2)c1Cl	-	-	-	16	-
CC(C)c1nc(C(=O)N2CCCC(N3CCN(c4cccc(Cl)c4)CC3)C2)cs1 (centres undefined)	-	-	-	-	-
COC(=O)CSc1nnc(CCc2ccccc2)n1C	-	-	-	-	-
COc1ccc(-c2[nH]ncc2CNCC(C)(C)N2CCOCC2)cc1F	-	-	-	-	-
c1ccc(C2=Nn3c(Cn4nnc5ccccc54)nnc3SC2)cc1	-	-	-	-	-
